Results published in PubChem BioAssay (NCATS).
“And” between values parts separate entries of the source, which are not always exact repeats. Equal values may be shown once. Records with an inconclusive call do not appear. Some structures have more than one record in an assay (separate samples or runs), and their calls can disagree. The source made the active and inactive calls. Unless noted, calls follow the shape of the dose curve; as a rule, active = well fitted curve in the direction sought with a large enough effect; inconclusive = small, poorly fitted or top-dose-only effect, or another doubt; inactive = no such curve, though single readings can be large; an effect the other way counts as inactive or inconclusive.

Tests used:
[1] = Cell Viability - MRC5 (AID 434; calls by dose curve;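 also: potency is read from the fitted curve at half-maximal effect; cells exposed to compound for 40 hours at 37 °C; potency reflects cytotoxicity seen as loss of intracellular ATP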); conditions: MRC5 lung fibroblast viability, qHTS
How it was run: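 AC50 values come from Hill-equation fits of intracellular ATP loss, measured by CellTiter-Glo luminescence. Normal lung fibroblasts (MRC5) had 40 hr compound treatment at 37 C, normalized between DMSO and 100 uM tamoxifen.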

[2] = Cellular Toxicity (caspase-3) HepG2 (AID 654); conditions: HepG2 caspase-3 activation, luminescence; series mostly up to 92.2 µM; also: potency is read from the fitted curve at half-maximal effect;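 as to caspase-3 activation: cells exposed to compound for 16 hours before reading; 0% = DMSO alone and 100% = caspase signal from 100 µM tamoxifen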
How it was run: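 Caspase 3/7 activation is measured as a luminescence increase (aminoluciferin substrate) after 16 h compound exposure of human hepatocarcinoma HepG2 cells. AC50 values are Hill fits, scaled between DMSO baseline and 100 uM tamoxifen stimulation.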

[3] = Cellular Toxicity (caspase-3) HUV-EC-C (AID 656); conditions: HUV-EC-C cells, caspase-3 activation (apoptosis); series mostly up to 92.2 µM; also: potency is read from the fitted curve at half-maximal effect
How it was run: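 HUV-EC-C cells (1000/well) in complete medium, compound-treated 16 h at 37 °C; caspase-3/7 activity read by Caspase-Glo 3/7 luminescence. Normalized to DMSO (basal) and 100 uM tamoxifen (100%); AC50 from Hill-equation concentration-response fits.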

[4] = Cellular Toxicity (caspase-3) SHSY5Y (AID 657); conditions: SH-SY5Y caspase-3 activation; series mostly up to 91.7 µM
How it was run: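 SH-SY5Y human neuroblastoma cells, 1500/well, exposed to compound for 16 hours at 37 °C in complete medium. Caspase-3/7 activity read by Caspase-Glo luminescence after 1 hr at room temperature, normalized to DMSO and 10 uM staurosporine; AC50 from Hill fit.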

[5] = Cellular Toxicity (caspase-3) MRC-5 (AID 659); conditions: MRC-5 cells, luminescence, normalized: DMSO 0%, 10 µM staurosporine 100%; series mostly up to 91.7 µM
How it was run: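 Luminescent Caspase-Glo 3/7 read-out (1 h, room temperature) after a 16 h, 37 °C compound exposure of MRC-5 lung fibroblasts at 1500 cells/well. Concentration-response AC50 from Hill equation; 0% DMSO, 100% 10 uM staurosporine.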

[6] = Cellular Toxicity (caspase-3) Mesangial (AID 660); conditions: mesangial cells, normalized: DMSO 0%, 100 µM tamoxifen 100%; series mostly up to 91.7 µM;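 also: cells exposed to compound for 16 h before the caspase read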
How it was run: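 Caspase 3/7 activation measured by Caspase-Glo 3/7 luminescence (20 min, room temperature) following 16 h exposure of mesangial cells (1000/well); AC50 from Hill-equation fit, normalized to DMSO and 100 uM tamoxifen.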

[7] = Cellular Toxicity (caspase-3) SK-N-SH (AID 661); conditions: SK-N-SH caspase-3 activation, qHTS, DMSO as zero, staurosporine as full; series mostly up to 91.7 µM
How it was run: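 Caspase 3/7 activation was read by luminogenic substrate cleavage after 16 hour treatment of SK-N-SH cells. Signal was scaled between DMSO and 10 uM staurosporine, and concentration-response data were fitted with the Hill equation for AC50.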

[8] = Cellular Toxicity (caspase-3) H-4-II-E (AID 663); conditions: H-4-II-E rat hepatoma; Potency: caspase-3 activation; series mostly up to 92.2 µM; also: potency is read from the fitted curve at half-maximal effect;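 as to caspase-3 activation: cells exposed to compound for 16 hr before readout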
How it was run: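 Caspase 3/7 activation measured by luminescent aminoluciferin substrate cleavage after 16 hr compound treatment of H-4-II-E cells in complete medium. Increase normalized between DMSO (basal) and 100 uM tamoxifen (100%); Hill-equation AC50 from concentration-response.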

[9] = Cellular Toxicity (caspase-3) N2a (AID 665); conditions: N2a cells, luminescence, normalized: DMSO 0%, 10 µM staurosporine 100%; series mostly up to 92.2 µM;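 also: compound exposure lasted 16 h at 37 °C before readout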
How it was run: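 Caspase-3/7 activation measured as luminescence from Caspase-Glo reagent (1 h, room temperature) after 16 h compound exposure of mouse N2a cells. AC50 values from Hill-equation concentration-response, scaled between DMSO and 10 uM staurosporine.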

[10] = Cellular Toxicity (caspase-3) NIH 3T3 (AID 666); conditions: NIH 3T3 caspase-3 activation, apoptosis/toxicity, 0% DMSO, 100% is 100 µM tamoxifen; series mostly up to 92.2 µM;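 also: 0% = DMSO basal and 100% = 100 µM tamoxifen stimulation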
How it was run: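 Caspase-Glo 3/7 luminescence reported caspase activation in 1000 NIH 3T3 cells/well after 16 h compound exposure at 37 C. DMSO set basal and 100 uM tamoxifen set 100% stimulation; concentration-response modeled with the Hill equation for AC50.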

[11] = Cellular Toxicity (caspase-3) Renal Proximal Tubule (AID 667); conditions: renal proximal tubule cells, primary cells freshly taken from rat; Potency: caspase-3 activation; series mostly up to 91.7 µM;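 also: cells exposed to compound for 16 hours at 37 °C before detection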; also: potency is read from the fitted curve at half-maximal effect
How it was run: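 Freshly isolated primary rat kidney proximal tubule cells, 1000/well, treated 16 hr at 37 °C, then Caspase-Glo 3/7 luminescence after 1 hr. Normalized to DMSO and 10 uM staurosporine; AC50 from Hill fit.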

[12] = MultiTox-Fluor Cytotoxicity Assay - LYMP1-003 - Dead Cells (AID 961); conditions: LYMP1-003 lymphoblastoid cells, dead-cell protease fluorescence; series mostly up to 92.2 µM; also: nearly all actives have a fitted effect of over 70% in size; also: potency is read from the fitted curve at half-maximal effect
How it was run: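 LYMP1-003 lymphoblastoid, 2500 cells/well, 5 hr settle then 16 hr cpd at 37 C; MultiTox-Fluor reagent 60 min RT; Ex/Em 485/520 dead-cell signal; norm. DMSO = 0%, 15 uM tetraoctylammonium bromide = 100%; Hill AC50.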

[13] = MultiTox-Fluor Cytotoxicity Assay - LYMP1-003 - Live Cells (AID 962); conditions: LYMP1-003 lymphoblastoid cells, MultiTox-Fluor live-cell protease fluorescence; series mostly up to 92.2 µM;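 also: 0% = DMSO only and full loss = 92 µM tetraoctylammonium bromide; cytotoxic hits lower the live-cell protease signal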
How it was run: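 Live-cell protease activity (GF-AFC substrate, 405/510 nm, 60 min at room temperature) after 16 h, 37 C compound exposure of human lymphoblastoid LYMP1-003 cells; concentration-response fitted to the Hill equation for AC50.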

[14] = Cell Viability - LYMP1-003 - Assay at 24 hr (AID 963); conditions: LYMP1-003 lymphoblastoid cell viability; series mostly up to 92.2 µM; also: potency is read from the fitted curve at half-maximal effect
How it was run: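 Concentration-response qHTS: ATP loss measured by CellTiter-Glo luminescence after 24 h compound exposure at 37 C. Cells were LYMP1-003 human lymphoblastoid, 2500 per well. AC50 derived via standard Hill equation modeling.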

[15] = qHTS Assay for Identification of Small Molecule Inducers of Hypoxia Response (AID 2120; active = well fitted curve in the direction sought with a large enough effect in the signal ratio, with a control signal flat, not every such curve was filed as active; the % refers to the signal ratio; also: potency is read from the fitted curve at half-maximal effect; as to activation: 0% is about no effect); conditions: hypoxia response reporter cells, beta-lactamase ratio readout; series mostly up to 104 µM
How it was run: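 Reporter induction read as the CCF4 blue/green (460nm/530nm) emission ratio after 2.5 h dye loading at room temperature. ME-180 HRE-beta-lactamase cells received titrated compounds for 17 h at 37 degrees Celsius; AC50 values derived.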

[16] = biological target: Peroxisome proliferator-activated receptor alpha (Homo sapiens) (UniProt Q07869); experiment: qHTS assay for small molecule agonists of the peroxisome proliferator-activated receptor alpha (PPARalpha) signaling pathway (AID 651778); conditions: PathHunter PPARalpha complementation, chemiluminescence, 6 h; max response: active compounds read high; also: % of control where 0% means no effect
Peroxisome proliferator-activated receptor alpha (Homo sapiens), sequence (Q07869 whole entry, looked up): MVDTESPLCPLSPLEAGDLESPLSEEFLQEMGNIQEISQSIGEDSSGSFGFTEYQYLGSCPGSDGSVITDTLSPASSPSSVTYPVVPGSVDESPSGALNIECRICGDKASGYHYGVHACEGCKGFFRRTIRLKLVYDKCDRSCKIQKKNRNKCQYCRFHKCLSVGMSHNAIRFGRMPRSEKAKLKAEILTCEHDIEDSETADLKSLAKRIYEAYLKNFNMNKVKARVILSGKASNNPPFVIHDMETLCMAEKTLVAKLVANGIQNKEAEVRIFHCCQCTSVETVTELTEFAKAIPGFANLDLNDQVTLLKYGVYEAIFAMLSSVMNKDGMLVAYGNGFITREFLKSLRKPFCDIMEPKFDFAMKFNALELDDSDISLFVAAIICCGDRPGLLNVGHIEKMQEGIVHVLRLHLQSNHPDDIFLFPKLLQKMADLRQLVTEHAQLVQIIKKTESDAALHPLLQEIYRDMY
How it was run: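 Chemiluminescence from complemented enzyme reported PPARalpha activation in cells after 6 hr of compound treatment at 37 C. The detection reagent was incubated for 60 min at room temperature, and compounds were scored as agonists.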

[17] = qHTS assay for small molecule agonists of the antioxidant response element (ARE) signaling pathway measured by Nrf2-dependant transcriptional activity - cell viability counter screen (AID 720653; active = well fitted curve in the direction sought with a large enough effect in the repeat runs; an effect the other way counts as inactive or inconclusive; also: potency is read from the fitted curve at half-maximal effect; as to max response: % is scaled to controls: 0 for no effect and ±100 for the full control effect); conditions: ARE-bla HepG2 viability, CellTiter-Glo ATP luminescence, 16 h; max response: active compounds read low
How it was run: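 Cytotoxicity counter screen: intracellular ATP quantified by CellTiter-Glo luminescence in the same ARE-bla HepG2 plates, after 16 h compound exposure and a 2 h beta-lactamase substrate step.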

[18] = qHTS assay for cell viability of the p53RE-bla HCT-116 cell line (AID 743292); conditions: p53RE-bla HCT-116 viability, ATP luminescence, 16 h; series mostly up to 95 µM; also: nearly all actives have a fitted effect of over 55% in size; also: potency is read from the fitted curve at half-maximal effect
How it was run: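 ATP-based luminescence, 16 h compound exposure at 37 C, p53RE-bla HCT-116 cells at 4,000/well.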

[19] = Cell Viability - HUV-EC-C (AID 542); conditions: HUV-EC-C endothelial cell viability, qHTS; series mostly up to 92.2 µM;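 also: cells exposed to compound for 40 hours; nearly all actives have a fitted effect of over 35% in size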; also: potency is read from the fitted curve at half-maximal effect
How it was run: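 CellTiter-Glo luminescence measured ATP loss in HUV-EC-C cells (1000/well) after 40 hr compound exposure at 37 °C, in complete culture medium. Concentration-response data were Hill-fitted to give AC50.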

[20] = MultiTox-Fluor Cytotoxicity Assay - LYMP1-001 - Dead Cells (AID 946); conditions: LYMP1-001 lymphoblastoid cells, dead-cell protease fluorescence; series mostly up to 92.2 µM
How it was run: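 Seed 2500 LYMP1-001 cells/well, incubate 5 hr at 37 C; add compound, 16 hr at 37 C; add MultiTox-Fluor reagent, 60 min RT; read dead-cell fluorescence Ex/Em=485/520. Normalize to DMSO and 15 uM tetraoctylammonium bromide.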

Cc1c2ccccc2c(C)c2c1ccc1ccccc12
inactive: Potency [2] | Potency [3] | Potency [4] | outcome [5] | outcome [6] | outcome [7] | Potency [8] | outcome [9] | outcome [10] | Potency [11] | Potency [13] | Potency [14] | max response [16] 2.82% and -0.29% | max response [17] -7.46% | Potency [18]
active: Potency [1] 17.9 µM | Potency [12] 39.8 µM | Potency [15] 44.7 µM | Potency [17] 44.7 µM

CC1=C(/C=C/C(C)=C/C=C/C(C)=C/C=O)C(C)(C)CCC1
inactive: outcome [5] | Potency [15] | max response [16] -2.8% | max response [17] 2.27%
active: Potency [1] 33.4 µM | Potency [19] 31.6 µM | Potency [2] 63.1 µM | Potency [3] 39.8 µM | Potency [8] 31.6 µM | Potency [11] 31.6 µM | Potency [12] 50.1 µM | Potency [14] 50.1 µM | Potency [18] 50.1 µM

c1ccc(SCCSc2ccccc2)cc1
inactive: Potency [1] > 92 µM | Potency [19] | Potency [2] | Potency [3] | Potency [4] | outcome [5] | outcome [6] | outcome [7] | Potency [8] | outcome [9] | outcome [10] | Potency [11] | Potency [20] | Potency [12] | Potency [13] | Potency [14] | Potency [15] | max response [16] 2.97% | max response [17] 1.28% | Potency [18]

CC(/C=C/C=C(C)/C=C/C(=O)O)=C\C=C\C=C(C)\C=C\C=C(C)\C=C\C(=O)O
inactive: Potency [1] > 92 µM | Potency [19] | Potency [2] | Potency [3] | Potency [4] | outcome [5] | outcome [6] | outcome [7] | Potency [8] | outcome [9] | Potency [11] | Potency [20] | Potency [12] | Potency [13] | Potency [14] | Potency [15] | max response [16] -2.62% | max response [17] -1.24% | Potency [18]

O=C(OCC1CO1)C1CCCCC1C(=O)OCC1CO1 (stereo not given)
inactive: Potency [1] > 92 µM | Potency [19] | Potency [2] | Potency [3] | Potency [4] | outcome [5] | outcome [6] | outcome [7] | Potency [8] | outcome [9] | outcome [10] | Potency [11] | Potency [20] | Potency [13] | Potency [14] | Potency [15] | max response [16] 11.4% | max response [17] 4.68% | Potency [18]

Brc1cc(Oc2cc(Br)c(Br)c(Br)c2Br)c(Br)c(Br)c1Br
inactive: Potency [1] > 92 µM | Potency [19] | Potency [2] | Potency [3] | Potency [4] | outcome [5] | outcome [6] | outcome [7] | Potency [8] | outcome [9] | outcome [10] | Potency [11] | Potency [20] | Potency [12] | Potency [13] | Potency [14] | Potency [15] | max response [16] -7.16% and 0.47% | max response [17] 3.78% and -22.3% | Potency [18]
